In ChEMBL document CHEMBL3433997, “St. Jude Leishmania screening dataset” (2016):

Molecular target: Solute carrier family 2, facilitated glucose transporter member 1 (Homo sapiens) (UniProt P11166)
Experiment: ST_JUDE_LEISH: Cytotoxicity at 2uM final concentration against transgenic Leishmania Mexicana promastigotes LmGLUT1 that are glucose transport deficient and complemented with the human glucose transporter GLUT1. Activity is measured by DNA content using SYBR green in vitro
Type: functional

Solute carrier family 2, facilitated glucose transporter member 1 (Homo sapiens), sequence (P11166 whole entry): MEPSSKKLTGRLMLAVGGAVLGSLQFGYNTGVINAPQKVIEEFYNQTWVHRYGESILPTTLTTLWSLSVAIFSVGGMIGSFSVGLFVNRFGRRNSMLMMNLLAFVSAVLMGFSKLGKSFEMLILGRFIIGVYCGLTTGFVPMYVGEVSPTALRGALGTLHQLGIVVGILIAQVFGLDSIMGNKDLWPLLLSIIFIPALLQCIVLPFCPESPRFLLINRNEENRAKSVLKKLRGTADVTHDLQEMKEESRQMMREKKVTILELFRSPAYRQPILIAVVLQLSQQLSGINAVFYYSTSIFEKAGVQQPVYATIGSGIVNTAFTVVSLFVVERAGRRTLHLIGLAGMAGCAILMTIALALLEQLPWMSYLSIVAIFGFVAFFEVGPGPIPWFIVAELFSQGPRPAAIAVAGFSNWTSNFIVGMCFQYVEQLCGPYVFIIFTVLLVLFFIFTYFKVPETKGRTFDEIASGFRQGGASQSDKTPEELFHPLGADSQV

SMILES	inhibition [%]
O=C(Nc1ccccc1)N1CCOC(CCN2CCC(F)(F)CC2)(c2ccc(Cl)c(Cl)c2)C1 (stereo not given)	2.76
COc1ccc(-c2cccc(NC(=O)c3cccc(C#N)c3)c2)cc1CN1CCNCC1	11
COc1ccc(CCn2c(=N)c(C(=O)NCc3ccc(C)cc3)cc3c(=O)n4ccccc4nc32)cc1	3.94
NC(=O)c1cccc(Nc2nccc(Nc3ccc(Oc4cccc(Cl)c4)c(Cl)c3)n2)c1	10.6
CC(=O)Nc1ccc(CN2CCC(NC(=O)c3ccc(-c4cccc(Cl)c4)s3)CC2)cc1	2.01
O=C(Nc1cccc(CN2CCN(C(=O)c3cccc(F)c3)CC2)c1)c1cccs1	0.66
OC(CNc1ccnc(Nc2cccc(Cl)c2)n1)c1cccc(C(F)(F)F)c1 (stereo not given)	14.4
Cc1cccc2nc(-c3ccc(-c4ccc(CN5CCC(C(N)=O)CC5)cc4)cc3)[nH]c12	6.51
CCN(CC)CCCC(C)Nc1ccnc2ccc(OC)cc12 (stereo not given)	8.15
Cc1cc(CN2CCC(C(=O)Nc3ccc(-c4nc5ccccc5[nH]4)cc3)CC2)oc1C	13.2
COc1cc(Nc2nc(N)c3cc(OC)c(OC)cc3n2)cc(OC)c1	6.58
Cc1nc(N)nc(N)c1-c1ccc(Br)c([N+](=O)[O-])c1	1.12
CN(C)CCCOc1cc(NC(=O)Nc2ccc(-c3ccncc3)c3ccccc23)ccc1I	6.91
O=C(Nc1cccc(CN2CCCN(Cc3ccsc3)CC2)c1)c1ccc(Cl)c(Cl)c1	4.04
COc1cc(C=NN=c2cc(C)[nH]c3ccccc23)cc(OC)c1OC	3.56
Cc1ccc2[nH]c(C3CCCNC3)c(-c3ccncc3)c2c1 (stereo not given)	9.43
CC(C)c1sc(N2CCN(C)CC2)nc1C(=O)NCCc1ccc(Br)cc1	3.06
Oc1ccc(CCCc2cc(Oc3c(I)cc(CCc4ncc[nH]4)cc3I)ccc2O)cc1	1.08
COc1ccc(C(C)Nc2nc(N)c3cc(OC)c(OC)cc3n2)cc1 (stereo not given)	4.72
O=C(Cc1ccccc1)NC(CCN1CCC(O)(c2cccc(C(F)(F)F)c2)CC1)c1ccc(Cl)c(Cl)c1 (stereo not given)	4.97

SMILES	inhibition [%]
O=C(/C=C/c1ccc(Cl)c(Cl)c1)NCCCCCN1CCC(NC(=S)Nc2ccc(Cl)cc2)CC1	9.42
Cc1cc(N/N=C/c2cccc([N+](=O)[O-])c2)c2ccc(F)cc2n1	3.46
CN(C)Cc1cccc(-c2ccc(Nc3nccc(NCC(O)c4ccccc4)n3)cc2)c1 (stereo not given)	2.6
O=C(/C=C/c1ccc(Cl)c(Cl)c1)NCCCCN1CCCN(C(=O)Nc2ccc(Cl)c(Cl)c2)CC1	-2.19
COc1ccc2nc3cc(Cl)ccc3c(NCCCCN3CCNCC3)c2c1	6.28
O=C(/C=C/c1cccc(C(F)(F)F)c1)NCCCCCN1CCC(c2c[nH]c3ccccc23)CC1	4.06
CCOc1ccc2c(=NN=Cc3ccccc3F)cc(C)[nH]c2c1	1.77
CCc1nc2nc(C)cc(Nc3ccc(F)c(Cl)c3)n2n1	-2.16
CC(C)N1CCN(CCCCNc2c3ccccc3nc3ccccc23)CC1	33
Cc1cccc(N2C(N)=NC(N)=NC2(C)C)c1C	0.74
CCN(CC)CCNc1cc(C)nc(NC(=N)Nc2ccc(Cl)cc2)n1	6
O=C(Nc1ccc(C(F)(F)F)cc1)c1ccc(S(=O)(=O)NC2CCN(CC3CCCCC3)CC2)cc1	1.19
CCN(CC)CCN(Cc1ccc(-c2ccc(C(F)(F)F)cc2)cc1)C(=O)Cn1c(CCc2cccc(F)c2F)cc(=O)cc1-c1ccccc1	1.88
O=C1Nc2cccc3c2C1(CCCN1CCC(c2c[nH]c4cc(C(F)(F)F)ccc24)CC1)CCC3 (stereo not given)	-0.49
CN(C)c1ccc(C=C2SC(=N)N(c3nccs3)C2=O)cc1	3.25
CN1CCCN(Cc2cccc(-c3cccc(NC(=O)c4ccc(Cl)cc4)c3)c2)CC1	5.97
Cc1nn(-c2cccc(C(F)(F)F)c2)c2sc(C(=O)NC3CCN(C(C)C)CC3)cc12	1.73
COc1ccccc1N1CCN(CCCCNC(=O)c2ccc(NC(=O)c3ccc(OC(F)(F)F)cc3)cc2)CC1	1.23
COc1ccc(OC)c(-c2cccc(-c3cccc(NC(=O)c4ccc([N+](=O)[O-])o4)c3)n2)c1	6.43
CC(C)Cc1nc(N2CCOCC2)c2nnn(Cc3ccccc3)c2n1	3.23
